In PubChem BioAssay (NCATS):
Inconclusive results are not listed. Activity calls are given as the source filed them. The call rests on the fitted dose curve; in most records, active means well fitted inhibition curve with a large enough effect; inconclusive means small, poorly fitted or top-dose-only effect; inactive means flat fitted curve, though single readings scatter.

Tested on: HEK293T
Assay: qHTS assay to identify novel small-molecules to repurpose for Merkel cell carcinoma treatment (AID 1296009); further: nearly all actives have a fitted effect of over 60% in size
Details: MCC and control cell lines, CellTiter-Glo viability, 72 h; at 44.8 µM (top of the series)
Outline: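 After compound transfer in DMSO, plates were kept 72 hr at 37 degree celsius. Luminescent ATP signal from CellTiter-Glo served as viability measure, normalized against DMSO and no-cell controls.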

Row | Compound | outcome
1 | C[C@H]1CNCCc2ccc(Cl)cc21 | inactive
2 | ClC1=C(Cl)C2(Cl)C(CBr)CC1(Cl)C2(Cl)Cl (centres undefined) | inactive
3 | CCOC(=O)NC(C)(C)Cc1ccc(Cl)cc1 | inactive
4 | COc1ccc(C(=O)N2CCCC2=O)cc1 | inactive
